# Screening results (PubChem)
# The list is not random: actives were taken first. Their share in the collection is about 4.5%.
# GDH-TPI counter-1 = GDH-TPI coupling enzyme inhibitors, primary screen, artefact control for M. tuberculosis FBA inhibitor project, biochemical, absorbance, full deck; hit rate 1.2% among 360,000; AID 588335, 2011; GDH-TPI coupled enzyme counterscreen, NADH absorbance; inhibition, % at 4.8 µM; in the data active = inhibition above about 30%;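 also: 0% = DMSO wells and 100% = wells lacking the enzyme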
# FBA Mtb inh = Mtb FBA enzyme inhibitors, primary screen, biochemical, fluorescence, strain H37Rv; hit rate 2.3% among 360,000; purified M. tuberculosis FBA, fluorescence read-out; inhibition, % at 1 µM;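 also: 0% = vehicle and 100% = reference inhibitor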
# Target sequence (P9WQA3 whole entry, looked up): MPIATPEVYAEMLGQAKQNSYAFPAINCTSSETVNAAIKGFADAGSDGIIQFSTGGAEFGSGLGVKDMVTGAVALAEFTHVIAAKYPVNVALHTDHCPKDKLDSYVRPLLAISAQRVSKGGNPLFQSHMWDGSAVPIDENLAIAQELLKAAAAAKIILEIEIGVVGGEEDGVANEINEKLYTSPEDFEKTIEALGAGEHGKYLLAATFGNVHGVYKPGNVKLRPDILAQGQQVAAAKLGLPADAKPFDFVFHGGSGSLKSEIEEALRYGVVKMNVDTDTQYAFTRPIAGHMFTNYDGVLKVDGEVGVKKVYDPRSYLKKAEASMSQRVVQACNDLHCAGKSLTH
# PfHsp40 rescue = rescue of yeast from PfHsp40 toxicity, primary screen, S. cerevisiae, ATP luminescence; hit rate 0.68% among 340,000; S. cerevisiae expressing PfHsp40, growth rescue; AID 504582, 2011; growth rescue, % at 12.5 µM; in the data active = growth rescue above about 28%, passing the limit was not always enough;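 also: yeast W303a lacking pdr1 and pdr3 grown in galactose medium; growth measured after three days at 30 °C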
# PrPC TRFRET = inhibitors of human cell surface prion protein PrPC, primary screen, cell-based, TR-FRET; inhibition, % at 13.8 µM; hit rate 0.43% among 370,000; Major prion protein (Homo sapiens), P04156; TR-FRET read-out; in the data active = inhibition above about 24%; also: 0% = median of the test wells and 100% = reference compound wells
# BJeLR viability = MLPCN primary cell-based screen for lethality selective to Ras in HRASV12 cells | BJeLR (HRASV12) viability, CellTiter-Glo ATP luminescence, 48 h | inhibition, % (no concentration beside the values) | hit rate 0.17% among 300,000 | AID 1554, 2009; in the data active = inhibition above about 50%
# PrP UTR inh = inhibition of PrP 5' UTR reporter expression | hit rate 0.35% among 340,000 | AID 488862, 2010 | cell-based PrP 5' UTR mRNA reporter, plate reader | inhibition, % (test concentration not listed); in the data active = inhibition above about 52%; also: 0 = median of the neutral control wells
# Mtb FBA inh conf = M. tuberculosis aldolase blockers, biochemical, fluorescence, strain H37Rv, confirmation; shares compounds with FBA Mtb inh; purified M. tuberculosis FBA, fluorescence read-out; inhibition, % at 1 µM; hit rate 78% among 5,600;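 also: 0% = vehicle wells and 100% = reference inhibitor wells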
# GDH-TPI counter-2 = GDH-TPI coupling enzyme inhibitors, artefact control for M. tuberculosis FBA inhibitor project, biochemical, fluorescence, high throughput; shares compounds with FBA Mtb inh; AID 652141, 2013; inhibition, % at 1 µM; GDH-TPI coupled enzyme counterscreen; hit rate 81% among 5,600; in the data active = inhibition above about 10%
# An asterisk follows results filed as active; / = no result shown; + = active, no number. Rule as the data show it, unless noted: active = inhibition above about 27%; inactive = the rest.
SMILES,GDH-TPI counter-1,FBA Mtb inh,PfHsp40 rescue,PrPC TRFRET,BJeLR viability,PrP UTR inh,Mtb FBA inh conf,GDH-TPI counter-2
Cc1ccc(S(=O)(=O)N2CCOCC2)cc1NC(=O)Cn1c(=O)ccn(Cc2ccccc2)c1=O,0,-1,-1,-4,/,-9,/,/
CCOc1ccc(S(=O)(=O)NCC2CCCO2)c2ccccc12 (stereo not given),-6,0,-1,-8,-7,-9,/,/
Cc1cc(Oc2nc3ccccn3c(=O)c2/C=C(\C#N)C(=O)NC2CCS(=O)(=O)C2)ccc1Cl (stereo not given),2,45*,-1,-4,-10,-7,139*,113*
Cc1cccc(NC(=O)[C@@H]2CC(=O)O[C@@H]2c2ccccc2)c1C,/,/,/,-5,/,/,/,/
CCCn1c(SCC(=O)N2CCCC(C)C2)nnc1-c1ccccn1 (stereo not given),-1,0,-2,4,-8,-9,/,/
CSCCC(NC(=O)c1ccccc1)C(=O)O (stereo not given),6,42*,/,-2,-5,-5,/,+
COc1cc2c(cc1OC)CN(CC(O)c1ccccc1)CC2 (stereo not given),8,57*,0,-11,-4,-25,41*,33*
CCCCNC(=S)Nc1ccc(-c2nc3ccc(C)cc3s2)cc1,21,56*,-1,5,2,-88,-2,-5
COc1cc(C2c3c([nH]c(=O)[nH]c3=O)Nc3ccc4ccccc4c32)cc(OC)c1OC (stereo not given),0,34*,-1,11,0,-7,90*,75*
CCC(c1nnc(SCC(=O)NC2CCCCC2)n1Cc1ccccc1)N(C)C (stereo not given),-7,43*,1,2,0,-11,+,153*
COC(=O)[C@]12C[C@H](CC(=O)NCC34CC5CC(CC(C5)C3)C4)C(=O)N(Cc3ccco3)C1=C[C@H](C(C)(C)C)O[C@@H]2C,/,/,/,-4,/,/,/,/
CCOc1ccc2[nH]c3c(NCC(C)C)ncnc3c2c1,1,77*,-1,/,9,-19,126*,110*
c1ccc(Nc2ccccc2)cc1,-4,2,-2,2,-1,-4,/,/
COc1ccc(/C=N/Nc2nc(-c3cccnc3)nc3ccccc23)cc1OC,27,5,2,7,-2,-24,/,/
Cn1c(SCC(=O)NCCN2CCCCC2)nc2cccnc21,/,/,/,8,/,/,/,/
Cc1cccc(CCNC(=O)c2ccc(Sc3ccccc3Cl)c([N+](=O)[O-])c2)c1,/,/,/,5,/,/,/,/
O=c1[nH]c(NCCO)c(N=Cc2ccccc2)c(=O)[nH]1,0,85*,1,2,-13,-16,108*,94*
CCc1cc(C(=O)Cc2ccc(F)cc2)c(O)cc1O,27,4,18,7,0,-8,/,/
O=C(c1ccc([N+](=O)[O-])cc1[N+](=O)[O-])n1cnc2ccccc21,2,7,-1,-39,3,1,/,/
COc1ccc2oc(C(=O)NCC3CCCO3)c(C)c2c1 (stereo not given),3,25,0,4,-1,-73,/,/
CN(C)c1ccc(-c2ccnc3c2CC(C)(C(=O)NCc2ccncc2)O3)cc1 (stereo not given),34*,60*,/,0,/,/,178*,145*
Cc1nc2c(C(=O)N3CCOCC3)cnn2c(C)c1Cc1ccc(Cl)cc1,20,38*,-1,-1,3,-13,200*,171*
C#CC1(O)C2C=C(OC)C(=O)C1C(c1ccccc1)C2C (stereo not given),/,/,/,-9,/,/,/,/
CCCc1ccc(C(O)c2ncc(-c3ccccc3)[nH]2)cc1 (stereo not given),-5,5,/,-9,/,/,/,/
